Source: PubChem BioAssay
Only some compounds are listed: those with a hit (about 14% of all), similar ones and a draw of the others.
Sm TGR block: qHTS Assay for the Inhibitors of Schistosoma Mansoni Peroxiredoxins | Schistosoma mansoni thioredoxin glutathione reductase (TGR), Q962Y6 | purified TGR, DTNB reduction, TNB absorbance 405 nm | 360,000 tested, 3% active | AID 485364, 2010 | Potency, µM (top dose mostly 114 µM), for the others: top-dose activity change, negative = inhibition, usual class: inhibitors; note: potency is the fitted concentration of half-maximal effect; nearly all actives have a fitted effect of over 60% in size
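First, TGR (20 nM dispensed) and NADPH were mixed with compound. Second, a 15 min room-temperature incubation followed. Third, further NADPH and then DTNB were added to start the reaction. Finally, TNB absorbance was monitored kinetically.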
FBPA Giardia inh: qHTS Assay for Inhibitors of Fructose-1,6-bisphosphate Aldolase from Giardia Lamblia; A8B2U2; Potency, µM (titrated, usually from 59.6 µM), inactives show at the top dose activity, negative = inhibition, actives largely listed as inhibitors; purified Giardia FBPA; 290,000 tested, 0.71% active; note: potency is the fitted concentration of half-maximal effect; nearly all actives have a fitted effect of over 55% in size
Target sequence (A8B2U2 whole entry, looked up): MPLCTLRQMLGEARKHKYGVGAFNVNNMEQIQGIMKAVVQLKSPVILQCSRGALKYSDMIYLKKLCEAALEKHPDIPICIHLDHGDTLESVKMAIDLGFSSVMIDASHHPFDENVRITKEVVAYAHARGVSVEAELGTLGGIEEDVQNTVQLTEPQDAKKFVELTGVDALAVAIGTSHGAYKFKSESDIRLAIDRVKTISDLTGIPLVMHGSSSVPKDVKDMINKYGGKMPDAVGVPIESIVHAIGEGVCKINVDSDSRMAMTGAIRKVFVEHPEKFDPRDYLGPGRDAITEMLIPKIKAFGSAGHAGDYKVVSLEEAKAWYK
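40 nM FBPA preincubated 10 min at RT with compound (up to 57.5 uM final), then substrate plus GAPDH/TPI/NAD/arsenate coupling and diaphorase/resazurin added. Fluorescence read after 20 min at RT, 525/598 nm.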
HCMV antiviral: qHTS Assay for inhibitors of the human cytomegalovirus (HCMV) | HFF cells, HCMV-luciferase reporter, 72 h; hits give low values | activity change, negative = inhibition, % at 57.5 µM | 410,000 tested, 4.5% active; in the data active = activity change below about -60%; inconclusive = no clear call, values can overlap the other calls; inactive = above about -39%
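After 16 h attachment at 37C, HFF cells received test compound and HCMV-luciferase (1 PFU/cell); reporter luminescence read 72 h later, data normalized against buffer-only and known inhibitor Salinomycin.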
Pf growth 48h: Primary qHTS for delayed death inhibitors of the malarial parasite plastid, 48 hour incubation | P. falciparum luciferase growth in erythrocytes, 48 h | Potency, µM (titrated, usually from 28.7 µM), without a hit: at the highest dose activity change, negative = inhibition, usual class: inhibitors | AID 504832, 2011 | 310,000 tested, 5.9% active; note: potency is the fitted concentration of half-maximal effect
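Read-out is firefly luciferase luminescence from an integrated reporter in P. falciparum, so falling signal marks reduced parasite growth. Infected erythrocytes were at 2% hematocrit and 0.1% parasitemia (final) in Albumax-supplemented RPMI 1640.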
Pf growth 96h: Primary qHTS for delayed death inhibitors of the malarial parasite plastid, 96 hour incubation. Potency, µM (doses to about 28.7 µM), for inactives: at the highest dose activity change, negative = inhibition, usual class: inhibitors. 320,000 tested, 6.9% active. P. falciparum luciferase reporter growth, 96 h; note: potency is the fitted concentration of half-maximal effect
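Erythrocytes infected with luciferase-expressing P. falciparum were dispensed at 2% hematocrit and 0.05% parasitemia (final), then incubated with compounds 96 hours at 37 C in 5% CO2. Luminescence after detection reagent addition reported growth.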
Starred values were filed as active, the others as inactive; ! = a repeat was not active; [ ] = another dose, or the depositor's remark. Unless noted, calls come from the whole dose curve; as a rule, active = well fitted curve in the direction sought with a large enough effect; inconclusive = small, poorly fitted or top-dose-only effect, or another doubt; inactive = no such curve, though single readings can be large; an effect the other way counts as inactive or inconclusive. % is set by controls: 0 for no effect and ±100 for the full control effect.

Results for Cc1ccc2c(C(=O)CCl)c(C)[nH]c2c1 ?
Sm TGR block: 1.41µM*; FBPA Giardia inh: -9.4%; HCMV antiviral: -33.7; Pf growth 48h: 1.2%; Pf growth 96h: -0.9%

Results for CCC(=O)N(CC)C1=C(O)c2ccccc2C(=O)C1=O ?
Sm TGR block: 0.282µM*; FBPA Giardia inh: 7.92µM*; HCMV antiviral: -105.3*; Pf growth 48h: -7.4%; Pf growth 96h: 0.1%

What do the screens show for `CCCCNC(=O)CCNS(=O)(=O)c1ccc(Br)cc1`?
Sm TGR block: -17.5%; FBPA Giardia inh: 10.4%; HCMV antiviral: -29.8; Pf growth 48h: 20.7%; Pf growth 96h: 14.6%

What do the screens show for `O=C(Nc1ccc(NC(=O)c2ccco2)cc1)c1ccco1`?
Sm TGR block: -21.9%; HCMV antiviral: -3.5; Pf growth 48h: 11.4%; Pf growth 96h: inconclusive

How did Cc1cccc(-c2nc(C#N)c(NC3CCCCC3)o2)c1 do in these assays?
Sm TGR block: -3.8%; FBPA Giardia inh: -3.4%; HCMV antiviral: 64.0; Pf growth 48h: 64.5%; Pf growth 96h: 4.65µM*

How did O=C(NCc1ccc2c(c1)OCO2)[C@H]1[C@H](CO)[C@H]2Cn3c(cccc3=O)[C@@H]1N2Cc1ccccc1 do in these assays?
HCMV antiviral: -8.7

How did O=C(Cn1c(=O)n(Cc2ccco2)c(=O)c2sc3ccccc3c21)Nc1ccc(F)cc1F do in these assays?
Sm TGR block: 6.1%; HCMV antiviral: -74.4*

Results for Oc1c(N=Nc2nn[nH]n2)ccc2ccccc12 ?
HCMV antiviral: -85.0*

What do the screens show for `CN(CCOc1ccc(Cl)cc1)CC(O)c1ccccc1` (stereo unspecified)?
Sm TGR block: -5.6%; FBPA Giardia inh: inconclusive; HCMV antiviral: 18.8; Pf growth 48h: 9.28µM*; Pf growth 96h: inconclusive

Results for CC(C)[C@H](NC(=O)N1CC(=O)Nc2ccccc21)C(=O)N[C@H](Cc1ccccc1)C(=O)O ?
Sm TGR block: 6.5%; FBPA Giardia inh: -6.7%; HCMV antiviral: 27.3; Pf growth 48h: inconclusive; Pf growth 96h: -10.8%

How did CC(C)(C)c1ccc(-c2nnc(SCC(=O)NC3CC3)o2)cc1 do in these assays?
Sm TGR block: -13.4%; HCMV antiviral: -10.5; Pf growth 48h: 2.08µM*; Pf growth 96h: 1.31µM*

Results for C1=C(c2ccccc2)CCN(c2nc3ccccc3n3cnnc23)C1 ?
Sm TGR block: 3.55µM*; FBPA Giardia inh: -14.5%; HCMV antiviral: -1.6; Pf growth 96h: 5.7%

How did CCOc1cccc(C(=O)Nc2nc(-c3ccc(S(=O)(=O)N4CCOCC4)cc3)cs2)c1 do in these assays?
Sm TGR block: 11.4%; FBPA Giardia inh: -4.5%; HCMV antiviral: -12.7; Pf growth 48h: 5.22µM*

What do the screens show for `O=C(C[C@H]1C/C=C\CC[C@@H](Cc2ccc(F)cc2)C(=O)OC[C@H]2CCCN2C1=O)NCCO`?
HCMV antiviral: 17.4

Results for CC1(C)Cc2c(C#N)c(NCCc3ccccc3)nc(-c3ccco3)c2CO1 ?
Sm TGR block: inconclusive; FBPA Giardia inh: 0.0%; HCMV antiviral: -3.0; Pf growth 48h: 0.0%; Pf growth 96h: -0.6%[5.75 µM]

How did O=C(Nc1ccnn1C1CCN(Cc2ccc(F)cc2)CC1)C1CC1 do in these assays?
Sm TGR block: 6.6%; FBPA Giardia inh: 5.8%; HCMV antiviral: inconclusive; Pf growth 48h: -5.7%; Pf growth 96h: -11.5%

How did Cc1ccc(-c2ccc(CCC(=O)O)n2-c2ccc(O)cc2)cc1 do in these assays?
Sm TGR block: 25.1µM*; FBPA Giardia inh: 13.2%; HCMV antiviral: -6.5; Pf growth 48h: 0.3%; Pf growth 96h: -7.4%

Results for O=C(NCCc1ccccn1)c1ccc(OC2CCN(CCc3ccccc3)CC2)cc1 ?
Sm TGR block: 51.0%; HCMV antiviral: 7.5; Pf growth 48h: 44.5%; Pf growth 96h: 7.9%

What do the screens show for `CCN(CC)CCCNC(=S)N1CCN(c2nc(-c3ccccc3)cs2)CC1`?
Sm TGR block: inconclusive; FBPA Giardia inh: 0.0%; HCMV antiviral: -31.5; Pf growth 48h: inconclusive; Pf growth 96h: 44.3%

Results for Cc1cccc(C)c1NC(=O)C(CCc1ccccc1)N(C(=O)c1ccc(F)cc1)c1ccccc1F (stereo unspecified) ?
HCMV antiviral: -69.8*

How did CCc1ccc(NC(=O)C2CCN(S(=O)(=O)c3ccc4[nH]c(=O)ccc4c3)CC2)cc1 do in these assays?
Sm TGR block: 6.3%; FBPA Giardia inh: -2.3%; HCMV antiviral: 11.6; Pf growth 48h: -5.4%; Pf growth 96h: inconclusive

How did CN1/C(=C\C(=O)COC(=O)c2ccco2)C(C)(C)c2ccccc21 do in these assays?
Sm TGR block: -32.0%; FBPA Giardia inh: -10.7%; HCMV antiviral: 11.0; Pf growth 48h: 0.0%; Pf growth 96h: 14.2%

Results for C[C@@H](O)CCC[C@H](O)/C=C/[C@H]1[C@H](O)CC(=O)[C@@H]1C/C=C\CCCC(=O)O ?
FBPA Giardia inh: -2.1%

Results for CCSc1nnc2ccc(-c3ccco3)nn12 ?
Sm TGR block: 35.5µM*; FBPA Giardia inh: 1.3%; HCMV antiviral: 0.0; Pf growth 48h: 17.0%; Pf growth 96h: -32.7%

Results for Nc1c(C(=O)NCc2ccco2)sc2nc(N3CCOCC3)c3c(c12)CCCC3 ?
Sm TGR block: inconclusive; FBPA Giardia inh: inconclusive; HCMV antiviral: -29.5; Pf growth 48h: 9.28µM*; Pf growth 96h: inconclusive

Results for CN(C)S(=O)(=O)Nc1ccc(-c2cn3ccsc3n2)cc1 ?
Sm TGR block: -0.3%; HCMV antiviral: -36.2

Results for Cc1nc2oc3c(NCC4CCCO4)ncnc3c2c2c1COC(C)(C)C2 (stereo unspecified) ?
Sm TGR block: 1.8%; FBPA Giardia inh: -9.1%; HCMV antiviral: 15.8; Pf growth 48h: inconclusive; Pf growth 96h: -14.2%

How did CC(=O)c1c(C)[nH]c(C(=O)Nc2nc(-c3ccc(-c4ccccc4)cc3)cs2)c1C do in these assays?
Sm TGR block: 3.3%; FBPA Giardia inh: -3.3%; HCMV antiviral: -39.0; Pf growth 48h: 8.28µM*; Pf growth 96h: 7.38µM*

How did CCN(Cc1ccccc1)C(=O)CCNS(=O)(=O)c1ccc2c(c1)CC(C)N2C(C)=O (stereo unspecified) do in these assays?
Sm TGR block: -14.1%; FBPA Giardia inh: -3.3%; HCMV antiviral: -71.8*!; Pf growth 48h: 8.3%; Pf growth 96h: inconclusive

Results for Cc1cc(NC(=O)CSc2nnnn2-c2ccccc2C)no1 ?
Sm TGR block: -0.3%; HCMV antiviral: -112.8*; Pf growth 48h: inconclusive; Pf growth 96h: inconclusive
